Measurements published in PubChem BioAssay (NCI).
Compounds without any hit were thinned out: in the full panel of roughly 83,000, 20% have a hit.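 Growth was measured after 48 h exposure to one concentration of compound in 96-well plates. Values under 10 count as active.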 Unmarked numbers belong to inactive results. Active and inactive are the calls of the source.

Columns and labels:
Assay in all cases: NCI-60 one-dose screen, 48 h (100 = growth as untreated, 0 = no growth, -100 = all killed)
Conditions in all cases: 10 µM unless noted
HCT-15 colon = test system: HCT-15 colon
HT29 colon = test system: HT29 colon
SNB-75 CNS = test system: SNB-75 CNS
SNB-19 CNS = test system: SNB-19 CNS
U251 CNS = test system: U251 CNS
PC-3 prostate = test system: PC-3 prostate
SK-MEL-5 melanoma = test system: SK-MEL-5 melanoma
UACC-62 melanoma = test system: UACC-62 melanoma
LOX IMVI melanoma = test system: LOX IMVI melanoma
SK-MEL-28 melanoma = test system: SK-MEL-28 melanoma

Row | Structure (SMILES) | growth (HCT-15 colon) | growth (HT29 colon) | growth (SNB-75 CNS) | growth (SNB-19 CNS) | growth (U251 CNS) | growth (PC-3 prostate) | growth (SK-MEL-5 melanoma) | growth (UACC-62 melanoma) | growth (LOX IMVI melanoma) | growth (SK-MEL-28 melanoma)
1 | c1ccc([Se]CCCN2CCN(CCC[Se]c3ccccc3)CC2)cc1 | 90.9% | 96.3% | 100% | 119% | 101% | 102% | 101% | 92.3% | 91.6% | 111%
2 | O=C(NCCNc1nccc(-c2c(-c3cccc(O)c3)nc3sccn23)n1)c1cccc(C(F)(F)F)c1 | 87.8% | 81.1% | 73.8% | 116% | 84.8% | 67.3% | 52.6% | 3.21% (active) | 53.4% | 38.5%
3 | O=C(Nc1cccc([N+](=O)[O-])c1)Nc1cccc([N+](=O)[O-])c1 | 24.6% | 40.9% | 107% | 52% | 50.8% | 12.7% | 55% | 29.9% | 51.3% | 60.3%
4 | c1ccc2c(c1)Oc1cccnc1-n1nccc1-2 | 108% | 99.7% | 88.8% | 103% | 100% | 89.7% | 95.7% | 84.7% | 96.3% | 102%
5 | O=C(Nc1ccc(-n2cc(-c3ccncc3)c(-c3ccc(O)c(Cl)c3)n2)cc1)c1cc(Cl)cc(Cl)c1 | 11.2% | -19.5% (active) | 60.6% | 50% | 26.8% | 35.6% | 2.65% (active) | 65.9% | 1.16% (active) | 53.4%
6 | O=S(c1ccccc1)c1ccc2nnnn2n1 (stereo not given) | 79.8% | 92% | 107% | 107% | 103% | 96.6% | 99.8% | 98.6% | 89.7% | 105%
7 | c1cncc(-c2nc3ccccc3[nH]2)c1 | 111% | 102% | 96.9% | 111% | 104% | 89.7% | 90.8% | 85.5% | 94.4% | 87%
8 | OCc1cn(-c2ccc(Cl)cc2)nc1-c1ccc(O)cc1 | 93.7% | 92.6% | 83.3% | 104% | 106% | 96.5% | 95.4% | 100% | 92.2% | 108%
9 | CCCCCCCCCCCCCCCCNc1ccccc1 | 103% | 87.1% | 107% | 108% | 86.2% | 82% | 104% | 98.8% | 101% | 113%
10 | O=C(O)c1ccc(-n2cc(/C=N/Nc3ccc(F)cc3)c(-c3cccc(C(F)(F)F)c3)n2)cc1 | 53.6% | 86.8% | 88.4% | 91.3% | 84.9% | 62.6% | 87.6% | 24.1% | 42.8% | 96.1%
11 | O=C(Nc1ccc(-n2ccc3c(NC(=O)c4ccccc4)ncnc32)cc1)c1ccc(Cl)c(C(F)(F)F)c1 | 3.27% (active) | -50.6% (active) | 66.5% | 24.7% | -62.9% (active) | 29.1% | 26.3% | 5.8% (active) | -9.6% (active) | 62.5%
12 | S=c1[nH]nc(Cn2c3ccccc3c3ccncc32)o1 | 110% | 94.6% | 102% | 98.6% | 94.8% | 99.4% | 102% | 93.3% | 97.8% | 101%
